PubChem BioAssay (Tox21)
Results filed as inconclusive are left out. A call without a number means that no potency is given here. Active and inactive are the calls of the source. Unless noted, calls follow the shape of the dose curve; as a rule, active = well fitted curve in the direction sought with a large enough effect in the repeat runs; inconclusive = weak or mixed curves; inactive = no such curve, though single readings can be large; an effect the other way counts as inactive or inconclusive.

Assays:
[1] = qHTS assay to identify small molecule antagonists of the androgen receptor (AR) signaling pathway using the MDA cell line in the presence of 0.5 nM R1881 - cell viability counter screen (AID 1259242); also: nearly all actives have a fitted effect of over 45% in size; also: potency is read from the fitted curve at half-maximal effect
In short: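 Fluorescence from CellTiter-Fluor, which reports protease activity of live cells, was read 30 min after reagent addition to MDA-kb2 cells that had been incubated 16 hr with compound and 0.5 nM R1881.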

[2] = biological target: Androgen receptor (Homo sapiens) (UniProt P10275); assay: qHTS assay to identify small molecule antagonists of the androgen receptor (AR) signaling pathway using the MDA cell line in the presence of 0.5 nM R1881 (AID 1259243); also: potency is read from the fitted curve at half-maximal effect; nearly all actives have a fitted effect of over 50% in size
In short: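 Inhibition of R1881 (0.5 nM final) induced reporter signal was measured in human MDA-kb2 cells; note the MMTV promoter also responds to GR. Exposure lasted 16 hr at 37C.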

[3] = biological target: Estrogen receptor (Homo sapiens) (UniProt P03372); assay: qHTS assay to identify small molecule antagonists of the estrogen receptor alpha (ER-alpha) signaling pathway using the BG1 cell line in the presence of 0.1 nM 17-beta-estradiol (AID 1259244); also: nearly all actives have a fitted effect of over 50% in size; also: potency is read from the fitted curve at half-maximal effect
In short: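 Quantitative high-throughput screen in VM7Luc4E2 cells: compound plus 0.1 nM E2 (final), 22 h, 37C, 5% CO2; ONE-Glo added, 30 min room temperature, luminescence measured.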

[4] = qHTS assay to identify small molecule HDAC inhibitors (AID 1259364); also: nearly all actives have a fitted effect of over 45% in size; also: potency is read from the fitted curve at half-maximal effect
In short: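 Endogenous HDAC class I/II activity was measured in wild-type HCT-116 cells by HDAC-Glo luminescence after 2 h compound treatment.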

[5] = qHTS assay to identify small molecule HDAC inhibitors - cell viability counter screen (AID 1259365); also: series mostly up to about 92 µM; nearly all actives have a fitted effect of over 50% in size
In short: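 Cytotoxicity was gauged in wild-type HCT-116 cells after a brief 2hr treatment with DMSO-dissolved compounds at 37C and 5% CO2, using CellTiter-Glo luminescence developed for 30min at room temperature.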

[6] = qHTS assay to identify small molecule agonists of the sonic hedgehog signaling (Shh) pathway - cell viability counter screen (AID 1259366); also: nearly all actives have a fitted effect of over 50% in size; also: potency is read from the fitted curve at half-maximal effect
In short: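 Stable Gli1-Luc NIH/3T3 clone, 2,000 cells/well. Compound exposure 24hr at 37C. Read-out: CellTiter-Fluor fluorescence.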

[7] = qHTS assay to identify small molecule antagonists of the sonic hedgehog signaling (Shh) pathway - cell viability counter screen (AID 1259367); also: nearly all actives have a fitted effect of over 55% in size; also: potency is read from the fitted curve at half-maximal effect
In short: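 After a 4 hr settling period, 3T3 Gli1-Luc cells were treated with DMSO-dissolved chemicals and conditioned medium, kept 24 hr at 37C in 5% CO2, and assayed for viability by CellTiter-Fluor fluorescence following 1 hr reagent incubation.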

[8] = qHTS assay to identify small molecule agonists of the sonic hedgehog signaling (Shh) pathway (AID 1259368; calls by dose curve;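 also: NIH/3T3-derived 3T3Gli1-Luc cells carrying a stable Gli1-driven firefly luciferase reporter; series mostly up to about 92 µM; nearly all actives have a fitted effect of over 15% in size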)
In short: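 Luminescent signal was taken as a measure of Gli1-controlled luciferase expression in stably transfected NIH/3T3-derived cells that had been treated for 24 hr with compounds delivered in DMSO.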

[9] = qHTS assay to identify small molecule antagonists of the sonic hedgehog signaling (Shh) pathway (AID 1259369; calls by dose curve; also: nearly all actives have a fitted effect of over 45% in size; also: potency is read from the fitted curve at half-maximal effect)
In short: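 Screening used 3T3Gli1-Luc cells at 2,000 per well, compounds delivered in DMSO, and conditioned medium as agonist stimulus; plates incubated 24hr at 37 C and 5% CO2 before a 30min luciferase step.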

[10] = qHTS assay to identify small molecule agonists of the androgen receptor (AR) signaling pathway in the presence of an antagonist - cell viability counter screen (AID 1259379); also: nearly all actives have a fitted effect of over 25% in size; also: potency is read from the fitted curve at half-maximal effect
In short: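 In MDA-kb2 cells (human breast carcinoma, MMTV-luciferase), compounds at 15 concentrations plus 3.0uM nilutamide; 16 hr, 37C, 0% CO2; CellTiter-Fluor fluorescence read for viability.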

[11] = qHTS assay to identify small molecule agonists of the estrogen receptor beta (ER-beta) signaling pathway - cell viability counter screen (AID 1259380); also: nearly all actives have a fitted effect of over 30% in size; also: potency is read from the fitted curve at half-maximal effect
In short: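 Viability of ER-beta-UAS-bla HEK293T cells was determined by CellTiter-Glo luminescence following 16 hr treatment with test compounds at 37C.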

[12] = qHTS assay to identify small molecule antagonists of the estrogen receptor beta (ER-beta) signaling pathway - cell viability counter screen (AID 1259382); also: nearly all actives have a fitted effect of over 55% in size; also: potency is read from the fitted curve at half-maximal effect
In short: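 Tox21 10K library tested in qHTS format on ER-beta-bla HEK293T cells stimulated with 1nM E2; 16 hr treatment at 37C. Same-well CellTiter-Glo luminescence served as the cell viability measure.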

[13] = biological target: Estrogen receptor (Homo sapiens) (UniProt P03372); assay: qHTS assay to identify small molecule agonists of the estrogen receptor alpha (ER-alpha) signaling pathway in the presence of an antagonist (AID 1259383; calls by dose curve; also: top concentration of the series differs between compounds; nearly all actives have a fitted effect of over 15% in size)
In short: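 In VM7Luc4E2 cells, 4,000 per well, compounds at 15 concentrations were co-incubated 22hr at 37C with 10.0nM final ICI-182,780. Luminescence from the stably transfected 4×ERE-luciferase reporter was recorded 30min after ONE-Glo addition.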

[14] = qHTS assay to identify small molecule agonists or antagonists of the thyroid stimulating hormone receptor (TSHR) signaling pathway - wild type cell line counter screen (AID 1259384; calls by dose curve)
In short: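 Wild-type HEK293 cells were plated 18 h at 37 C/5% CO2, pin-dosed with compound plus Ro20-1724 medium, held 30 min at room temperature, then given cAMP-d2 and anti-cAMP-cryptate; fluorescence was read after 1 h. Fifteen concentrations, triplicate.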

[15] = biological target: Estrogen receptor beta (Homo sapiens) (UniProt Q92731); assay: qHTS assay to identify small molecule agonists of the estrogen receptor beta (ER-beta) signaling pathway (AID 1259377; active = well fitted activation curve with a large enough effect in the signal ratio in the repeat runs, not every such curve was filed as active; the % refers to the signal ratio)
In short: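 Measured by fluorescence intensity from a B/G FRET beta-lactamase substrate (2 h, room temperature) in ER-beta-UAS-bla HEK293T cells treated with DMSO-dissolved compounds for 16 hr at 37C and 5% CO2.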

[16] = biological target: Estrogen receptor beta (Homo sapiens) (UniProt Q92731); assay: qHTS assay to identify small molecule antagonists of the estrogen receptor beta (ER-beta) signaling pathway (AID 1259378; active = well fitted inhibition curve with a large enough effect in the signal ratio in the repeat runs, not every such curve was filed as active; the % refers to the signal ratio; also: potency is read from the fitted curve at half-maximal effect)
In short: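 ER-beta-UAS-bla HEK293T (GripTite) cells in 2% charcoal-stripped FBS medium were preincubated 6 hr at 37C, dosed with compound, then stimulated with 1 nM E2 (final) for 16 hr; beta-lactamase reporter read by B/G FRET fluorescence after 2 hr substrate loading.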

[17] = qHTS assay to identify small molecule antagonists of the estrogen receptor alpha (ER-alpha) signaling pathway using the BG1 cell line in the presence of 0.1 nM 17-beta-estradiol - cell viability counter screen (AID 1259241); also: nearly all actives have a fitted effect of over 40% in size; also: potency is read from the fitted curve at half-maximal effect
In short: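 Viability in VM7Luc4E2 cells after 22 hr compound exposure under 0.1 nM 17beta-estradiol stimulation, by CellTiter-Fluor.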

[18] = qHTS assay to identify small molecule phospholipidosis (PLD) inducers (AID 1259344; active = well fitted curve in the direction sought with a large enough effect; an effect the other way counts as inactive or inconclusive)
In short: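 HepG2 cells grown on collagen I take up LipidTOX Red while exposed to compound for 24 h; after fixation they are imaged at 20x and pit metrics are extracted.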

[19] = biological target: Thyrotropin receptor (Homo sapiens) (UniProt P16473); assay: qHTS assay to identify small molecule antagonists of the thyroid stimulating hormone receptor (TSHR) signaling pathway (AID 1259385; calls by dose curve; also: nearly all actives have a fitted effect of over 20% in size)
In short: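 TSHR-HEK293 cells were plated and held 18 h at 37C/5% CO2, then given compound plus Ro20-1724 and stimulated with TSH at 1.5 ng/mL final. After 30 min at room temperature, cAMP was detected with cAMP-d2/anti-cAMP-cryptate (1 h) by fluorescence.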

Sequence of Thyrotropin receptor (Homo sapiens) (P16473 whole entry, looked up): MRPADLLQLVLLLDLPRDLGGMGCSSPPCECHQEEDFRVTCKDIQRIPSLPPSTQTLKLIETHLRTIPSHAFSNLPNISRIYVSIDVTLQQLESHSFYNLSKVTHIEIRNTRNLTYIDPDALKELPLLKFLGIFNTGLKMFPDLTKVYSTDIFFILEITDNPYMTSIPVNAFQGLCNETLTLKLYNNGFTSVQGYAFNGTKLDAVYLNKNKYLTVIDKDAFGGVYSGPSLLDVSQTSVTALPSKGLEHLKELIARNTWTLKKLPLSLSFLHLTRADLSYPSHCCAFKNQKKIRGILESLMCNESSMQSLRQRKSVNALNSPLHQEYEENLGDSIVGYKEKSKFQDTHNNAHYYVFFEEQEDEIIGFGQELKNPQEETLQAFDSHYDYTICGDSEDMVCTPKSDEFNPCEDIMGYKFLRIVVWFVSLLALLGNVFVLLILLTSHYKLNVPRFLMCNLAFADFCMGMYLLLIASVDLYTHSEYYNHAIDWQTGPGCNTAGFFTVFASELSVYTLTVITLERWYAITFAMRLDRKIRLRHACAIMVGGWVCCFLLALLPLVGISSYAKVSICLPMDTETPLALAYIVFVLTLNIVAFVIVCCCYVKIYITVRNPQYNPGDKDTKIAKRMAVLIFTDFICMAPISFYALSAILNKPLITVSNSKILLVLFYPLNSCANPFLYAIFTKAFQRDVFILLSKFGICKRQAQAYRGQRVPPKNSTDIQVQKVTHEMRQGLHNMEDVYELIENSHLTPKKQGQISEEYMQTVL
Sequence of Estrogen receptor beta (Homo sapiens) (Q92731 whole entry, looked up): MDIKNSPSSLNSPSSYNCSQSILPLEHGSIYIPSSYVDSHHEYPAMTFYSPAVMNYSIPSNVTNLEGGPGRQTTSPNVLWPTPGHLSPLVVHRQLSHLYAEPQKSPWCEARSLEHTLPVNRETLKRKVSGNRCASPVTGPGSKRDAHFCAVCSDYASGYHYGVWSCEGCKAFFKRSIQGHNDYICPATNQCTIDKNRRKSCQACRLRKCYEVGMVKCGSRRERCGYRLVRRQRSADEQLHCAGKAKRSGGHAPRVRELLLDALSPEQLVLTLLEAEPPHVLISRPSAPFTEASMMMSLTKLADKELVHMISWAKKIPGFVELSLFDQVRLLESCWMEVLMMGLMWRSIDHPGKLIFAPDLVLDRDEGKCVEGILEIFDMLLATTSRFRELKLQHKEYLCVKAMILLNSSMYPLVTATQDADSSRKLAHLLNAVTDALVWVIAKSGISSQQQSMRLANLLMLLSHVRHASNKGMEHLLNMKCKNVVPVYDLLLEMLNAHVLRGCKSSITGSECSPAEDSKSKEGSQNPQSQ
Sequence of Estrogen receptor (Homo sapiens) (P03372 whole entry, looked up): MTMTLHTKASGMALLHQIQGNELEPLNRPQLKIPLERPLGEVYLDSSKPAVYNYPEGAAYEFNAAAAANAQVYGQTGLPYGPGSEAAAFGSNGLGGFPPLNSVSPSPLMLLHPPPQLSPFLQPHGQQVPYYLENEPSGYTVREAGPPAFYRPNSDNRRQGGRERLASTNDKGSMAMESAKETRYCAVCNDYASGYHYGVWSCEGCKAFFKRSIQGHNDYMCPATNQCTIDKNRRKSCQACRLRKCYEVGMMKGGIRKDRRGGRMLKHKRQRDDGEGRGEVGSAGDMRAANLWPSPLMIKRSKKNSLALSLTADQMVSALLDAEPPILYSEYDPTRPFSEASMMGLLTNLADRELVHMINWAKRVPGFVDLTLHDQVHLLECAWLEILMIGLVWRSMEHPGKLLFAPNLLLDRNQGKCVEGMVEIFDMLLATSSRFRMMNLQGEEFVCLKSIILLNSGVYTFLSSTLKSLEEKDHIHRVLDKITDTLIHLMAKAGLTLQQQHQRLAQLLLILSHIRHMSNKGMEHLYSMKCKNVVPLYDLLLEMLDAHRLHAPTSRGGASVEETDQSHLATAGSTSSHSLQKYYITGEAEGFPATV
Sequence of Androgen receptor (Homo sapiens) (P10275 whole entry, looked up): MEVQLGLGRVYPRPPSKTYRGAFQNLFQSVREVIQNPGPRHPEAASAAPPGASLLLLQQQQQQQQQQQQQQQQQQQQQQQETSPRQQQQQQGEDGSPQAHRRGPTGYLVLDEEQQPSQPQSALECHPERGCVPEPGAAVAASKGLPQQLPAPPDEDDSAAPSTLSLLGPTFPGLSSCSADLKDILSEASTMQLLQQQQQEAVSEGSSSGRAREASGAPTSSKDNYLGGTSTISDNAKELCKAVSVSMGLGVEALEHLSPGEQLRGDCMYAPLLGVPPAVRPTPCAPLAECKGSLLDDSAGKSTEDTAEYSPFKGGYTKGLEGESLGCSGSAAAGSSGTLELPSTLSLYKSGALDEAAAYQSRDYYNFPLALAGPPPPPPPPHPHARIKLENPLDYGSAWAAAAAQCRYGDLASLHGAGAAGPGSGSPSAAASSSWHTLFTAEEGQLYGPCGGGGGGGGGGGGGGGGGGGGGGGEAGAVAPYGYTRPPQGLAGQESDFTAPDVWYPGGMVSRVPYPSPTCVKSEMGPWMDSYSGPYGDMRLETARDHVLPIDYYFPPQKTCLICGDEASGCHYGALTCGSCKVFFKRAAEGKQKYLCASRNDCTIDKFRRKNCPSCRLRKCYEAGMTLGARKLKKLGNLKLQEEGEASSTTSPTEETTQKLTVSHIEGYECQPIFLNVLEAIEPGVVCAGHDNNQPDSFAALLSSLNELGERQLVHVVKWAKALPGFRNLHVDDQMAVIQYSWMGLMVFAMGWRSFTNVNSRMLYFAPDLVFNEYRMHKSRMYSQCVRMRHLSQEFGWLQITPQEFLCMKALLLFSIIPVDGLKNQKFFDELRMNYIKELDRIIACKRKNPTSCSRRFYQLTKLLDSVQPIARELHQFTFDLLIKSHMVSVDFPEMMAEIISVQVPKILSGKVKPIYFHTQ

Row | Structure (SMILES) | Potency [1] | Potency [2] | Potency [3] | Potency [4] | Potency [5] | Potency [6] | Potency [7] | Potency [8] | Potency [9] | Potency [10] | Potency [11] | Potency [12] | Potency [13] | Potency [14] | Potency [15] | Potency [16] | Potency [17] | outcome [18] | Potency [19]
1 | CCC(OC(C)=O)C(CC(C)NC)(c1ccccc1)c1ccccc1 (configuration not stated) | 43.6 µM (active) | 27.5 µM (active) | 69.2 µM (active) | inactive | inactive | 34.7 µM (active) | 61.6 µM (active) | inactive | 30.9 µM (active) | 49 µM (active) | 49 µM (active) | 54.9 µM (active) | inactive | inactive | – | – | – | – | –
2 | CSC1=N[C@@](C)(c2ccccc2)C(=O)N1Nc1ccccc1 | 27.3 µM (active) | – | – | inactive | inactive | inactive | inactive | inactive | 2.43 µM (active) | 30.6 µM (active) | – | inactive | – | – | inactive | 27.3 µM (active) | – | – | –
3 | CN(C)c1ccc(N)cc1 | – | – | – | 23.7 µM (active) | – | 53.2 µM (active) | – | – | 13.4 µM (active) | 59.6 µM (active) | 11.9 µM (active) | – | inactive | – | inactive | 23.7 µM (active) | 47.4 µM (active) | – | –
4 | CN1CCc2cc(Cl)c(O)cc2[C@H]2c3ccccc3CC[C@@H]21 | inactive | – | inactive | inactive | – | 4.73 µM (active) | 11.9 µM (active) | inactive | inactive | – | 15 µM (active) | inactive | inactive | inactive | – | – | – | inactive | inactive
5 | CN1CCc2cc3c(cc2C1O)OCO3 (configuration not stated) | inactive | – | – | – | inactive | – | – | inactive | – | – | inactive | inactive | – | – | – | – | – | – | –
6 | O=C(NC(=O)c1c(F)cccc1F)Nc1ccc(Oc2ccc(C(F)(F)F)cc2Cl)cc1F | – | – | – | inactive | inactive | inactive | inactive | inactive | 6.86 µM (active) | 68.6 µM (active) | inactive | inactive | – | inactive | – | – | – | – | –
7 | CC(C)=CCN1CC[C@@]2(C)c3cc(O)ccc3C[C@@H]1[C@@H]2C | inactive | – | inactive | inactive | inactive | inactive | inactive | inactive | inactive | – | inactive | inactive | inactive | inactive | inactive | – | – | inactive | inactive
8 | COC(=O)N(OC)c1ccccc1COc1ccn(-c2ccc(Cl)cc2)n1 | 2.17 µM (active) | – | 0.686 µM (active) | inactive | – | inactive | inactive | inactive | 0.0686 µM (active) | 1.37 µM (active) | 0.969 µM (active) | inactive | inactive | inactive | – | – | – | – | inactive
9 | CCOC(=O)CCN(SN(C)C(=O)Oc1cccc2c1OC(C)(C)C2)C(C)C | inactive | – | – | – | inactive | – | inactive | inactive | 54.5 µM (active) | inactive | inactive | inactive | inactive | inactive | – | – | inactive | – | inactive
